In PubChem BioAssay:
Active and inactive are the calls of the source. Unless noted, no rule for the calls is given here.

Columns and labels:
[1] = compound effects on lung adenocarcinoma cell viability – A549, calcein-AM fluorescence, 48 h, basal, profiling panel (AID 1162); conditions: higher = more signal; also: test concentration not given here
[2] = compound effects on differentiated 3T3-L1 adipocyte viability – cell-based, 3T3-L1 adipocytes, calcein-AM fluorescence, 48 h, basal, profiling panel (AID 1163); conditions: 3T3-L1 adipocytes viability, higher = more signal; also: test concentration not given here
[3] = compound effects on hepatocellular carcinoma cell viability – HepG2, calcein-AM fluorescence, 48 h, basal, profiling panel (AID 1164); conditions: higher = more signal; also: test concentration not given here
[4] = compound effects on multiple myeloma cell viability – MM1S, calcein-AM fluorescence, 48 h, basal, profiling panel (AID 1165); conditions: higher = more signal; also: test concentration not given here
[5] = calcein-AM signal in unstimulated myeloma cells – cell-based, calcein-AM fluorescence, 48 h, PK04 Diversity Set, profiling panel (AID 1166); conditions: RPMI8226 myeloma viability, higher = more signal;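 also: cells grown under basal conditions without added stimulus; test concentration not given here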
[6] = JC-1 mitochondrial signal, unstimulated HepG2 cells – cell-based, JC-1 fluorescence, 24 h, 100 nL compound, profiling panel (AID 1167); conditions: HepG2 mitochondrial potential, higher = more signal; also: test concentration not given here
[7] = JC-1 mitochondrial signal, unstimulated adipocytes – cell-based, JC-1 fluorescence, 3T3-L1 adipocytes, 24 h, 100 nL compound, profiling panel (AID 1168); conditions: JC-1 mitochondrial fluorescence, higher = more signal, called active from +8 up or from −8 down; also: test concentration not given here
[8] = JC-1 mitochondrial signal, unstimulated myeloma cells – cell-based, JC-1 fluorescence, RPMI8226, 24 h, 100 nL compound, profiling panel (AID 1169); conditions: JC-1 mitochondrial potential fluorescence, higher = more signal; also: test concentration not given here
[9] = JC-1 mitochondrial signal, unstimulated MM1S myeloma – cell-based, JC-1 fluorescence, 24 h, 100 nL compound, profiling panel (AID 1170); conditions: MM1S mitochondrial potential, higher = more signal; also: test concentration not given here
[10] = resazurin metabolic signal in A549 cells – cell-based, resazurin fluorescence, 24 h, PK04 Diversity Set, profiling panel (AID 1171); conditions: A549 viability, higher = more signal, called active from +8 up or from −8 down; also: test concentration not given here
[11] = resazurin metabolic signal in HepG2 cells – cell-based, resazurin fluorescence, 24 h, PK04 Diversity Set, profiling panel (AID 1172); conditions: HepG2 viability, higher = more signal; also: test concentration not given here
[12] = budding yeast growth changes without added modifier – OD600, strain BY4716, 24 h, basal condition, primary screen (AID 1173); conditions: S. cerevisiae BY4716 growth, OD600, 24 h; higher = more signal, called active from +8 up or from −8 down
[13] = viability profiling in MM1S myeloma cells – cell-based, resazurin fluorescence, basal, 24 h, PK04 Diversity Set, profiling panel (AID 1174); conditions: higher = more signal, called active from +8 up or from −8 down; also: test concentration not given here
[14] = target: Dihydroorotate dehydrogenase (quinone), mitochondrial (Plasmodium falciparum (isolate 3D7)) (UniProt Q08210); assay: inhibition of P. falciparum DHODH – biochemical, C-terminal His tag, absorbance 600 nm, primary screen (AID 1175); conditions: PfDHODH enzyme, DCIP absorbance 600 nm; higher = more signal, called active from +8 up or from −8 down;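 also: recombinant parasite enzyme with a five histidine tag at its C terminus; test concentration not given here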
[15] = inhibition of PAO1 biofilm formation – strain PAO1, LB-PBS medium, absorbance 600 nm, primary screen (AID 1176); also: test concentration not given here; conditions: P. aeruginosa PAO1 growth/biofilm, A600, 12 h; higher = more signal
[16] = growth modulation of vineyard yeast isolate – strain RM11-1a, OD600, basal, 24 h, primary screen (AID 1177);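 also: cultures grown under basal conditions with no added stressor; test concentration not given here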; conditions: S. cerevisiae RM11-1a growth, OD600, 24 h; higher = more signal, called active from +8 up or from −8 down
[17] = growth of efflux-deficient E. coli DRC39 – strain DRC39, OD650, 24 h, E. coli filamentation inducers, primary screen (AID 1178);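 also: growth measured as culture turbidity by optical density at 650 nm; test concentration not given here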; conditions: E. coli DRC39 acrAB, higher = more signal, called active from +8 up or from −8 down
[18] = growth of efflux-deficient E. coli DRC39 – strain DRC39, OD650, 48 h, E. coli filamentation inducers, primary screen (AID 1179);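 also: screen aims at cell division blockers that make cells filament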; conditions: E. coli DRC39 delta-acrAB growth, higher = more signal, called active from +8 up or from −8 down
[19] = viability profiling in RPMI8226 myeloma cells – cell-based, resazurin fluorescence, basal, 24 h, PK04 Diversity Set, profiling panel (AID 1180); conditions: higher = more signal;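 also: RPMI8826 multiple myeloma cell line at 5000 cells per well; test concentration not given here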
[20] = target: E3 ubiquitin-protein ligase XIAP (Homo sapiens) (UniProt P98170); assay: small molecules binding XIAP protein – biophysical, small-molecule microarray, fluorescence 635 nm, primary screen (AID 1181); conditions: higher = more signal;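 also: score merges 667 nm emission and signal to noise over triplicate slides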
Chain of E3 ubiquitin-protein ligase XIAP (Homo sapiens) (P98170 whole entry, looked up): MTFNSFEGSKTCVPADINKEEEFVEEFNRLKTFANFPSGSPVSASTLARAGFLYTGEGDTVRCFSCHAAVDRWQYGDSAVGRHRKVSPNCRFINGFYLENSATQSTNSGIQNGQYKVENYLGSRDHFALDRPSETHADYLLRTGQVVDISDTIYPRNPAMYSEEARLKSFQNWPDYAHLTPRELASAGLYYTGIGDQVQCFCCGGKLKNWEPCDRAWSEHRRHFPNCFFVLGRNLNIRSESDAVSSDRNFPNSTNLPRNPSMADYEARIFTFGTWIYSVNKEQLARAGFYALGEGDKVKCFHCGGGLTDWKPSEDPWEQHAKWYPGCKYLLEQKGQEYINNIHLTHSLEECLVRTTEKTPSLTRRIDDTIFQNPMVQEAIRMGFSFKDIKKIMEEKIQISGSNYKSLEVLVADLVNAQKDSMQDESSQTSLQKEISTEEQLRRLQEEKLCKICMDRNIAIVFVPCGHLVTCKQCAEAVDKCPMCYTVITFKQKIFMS

Chain of Dihydroorotate dehydrogenase (quinone), mitochondrial (Plasmodium falciparum (isolate 3D7)) (Q08210 whole entry, looked up): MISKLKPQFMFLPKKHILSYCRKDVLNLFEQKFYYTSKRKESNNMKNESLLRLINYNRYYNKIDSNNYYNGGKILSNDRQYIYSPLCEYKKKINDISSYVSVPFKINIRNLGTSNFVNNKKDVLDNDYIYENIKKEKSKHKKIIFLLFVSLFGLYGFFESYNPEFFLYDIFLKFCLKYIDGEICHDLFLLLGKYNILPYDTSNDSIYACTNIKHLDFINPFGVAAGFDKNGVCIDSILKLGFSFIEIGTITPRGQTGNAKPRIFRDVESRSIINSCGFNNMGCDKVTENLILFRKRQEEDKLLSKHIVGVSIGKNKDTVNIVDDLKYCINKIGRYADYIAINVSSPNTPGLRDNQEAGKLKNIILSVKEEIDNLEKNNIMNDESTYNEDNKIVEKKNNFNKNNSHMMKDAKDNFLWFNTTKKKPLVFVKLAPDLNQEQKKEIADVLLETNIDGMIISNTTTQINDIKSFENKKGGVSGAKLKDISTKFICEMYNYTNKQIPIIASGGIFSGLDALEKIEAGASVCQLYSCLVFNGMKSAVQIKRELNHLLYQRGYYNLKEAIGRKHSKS

COC(=O)[C@H]1[C@@H]2COc3ccccc3[C@H]2N[C@H]1C(=O)OC
z-score [1]: 0.0306 | z-score [2]: 0.0308 | z-score [3]: 0.648 | z-score [4]: -1.29 | z-score [5]: -0.347 | z-score [6]: 0.321 | z-score [7]: -0.819 (inactive) | z-score [8]: 0.195 | z-score [9]: -0.975 | z-score [10]: -0.124 (inactive) | z-score [11]: 0.0968 | z-score [12]: -1.81 (inactive) | z-score [13]: -0.586 (inactive) | composite z-score [14]: -16.2 (active) | z-score [15]: -0.508 (inactive) | z-score [16]: -0.398 (inactive) | z-score [17]: 0.226 (inactive) | z-score [18]: 0.398 (inactive) | z-score [19]: -0.139 | composite z-score [20]: 0.0432

CCOC(=O)C[C@H]1[C@H](OC(=O)Cc2ccc3c(c2)OCO3)[C@@H](NC(=O)c2ccc3ccccc3c2)c2cc(OCCCO)ccc2N1C(=O)Cc1ccc(OC)cc1
z-score [1]: 1.55 | z-score [2]: 1.08 | z-score [3]: 1.56 | z-score [4]: 0.956 | z-score [5]: 0.41 | z-score [6]: 1.66 | z-score [7]: -0.14 (inactive) | z-score [8]: -0.384 | z-score [9]: -1.1 | z-score [10]: -0.654 (inactive) | z-score [11]: 0.329 | z-score [12]: -0.566 (inactive) | z-score [13]: -0.162 (inactive) | composite z-score [14]: -1.09 (inactive) | z-score [15]: 0.0642 (inactive) | z-score [16]: -1.66 (inactive) | z-score [17]: 0.37 (inactive) | z-score [18]: 1.11 (inactive) | z-score [19]: 0.202 | composite z-score [20]: -0.0151

COCCOC(=O)N1C(=O)[C@@]2(c3cc(C#CCNC(N)=O)ccc31)[C@H](C(=O)N1CCCCCCC1)[C@H]1C(=O)O[C@H](c3ccccc3)[C@H](c3ccccc3)N1[C@@H]2c1ccccc1OCCO
z-score [1]: 1.01 | z-score [2]: -0.177 | z-score [3]: 1.04 | z-score [4]: 1.38 | z-score [5]: 0.767 | z-score [6]: -1.3 | z-score [7]: 0.315 (inactive) | z-score [8]: -0.587 | z-score [9]: -1.57 | z-score [10]: -0.307 (inactive) | z-score [11]: 0.0533 | z-score [12]: 1.41 (inactive) | z-score [13]: 0.188 (inactive) | composite z-score [14]: 0.641 (inactive) | z-score [15]: 2.08 (inactive) | z-score [16]: 2.43 (inactive) | z-score [17]: 0.532 (inactive) | z-score [18]: 0.614 (inactive) | z-score [19]: 0.368 | composite z-score [20]: 0.291

COc1ccc(C(O)C2C=CC3C(=O)N(C)C(=O)C3N2N2CCCCC2)cc1OCc1ccccc1 (stereo not given)
z-score [1]: 0.138 | z-score [2]: -0.393 | z-score [3]: -0.888 | z-score [4]: -0.25 | z-score [5]: 0.0629 | z-score [6]: -1.8 | z-score [7]: -0.693 (inactive) | z-score [8]: -0.813 | z-score [9]: 0.536 | z-score [10]: 2.31 (inactive) | z-score [11]: 1.06 | z-score [12]: -1.21 (inactive) | z-score [13]: 0.0046 (inactive) | composite z-score [14]: 1.05 (inactive) | z-score [15]: 0.779 (inactive) | z-score [16]: 1.26 (inactive) | z-score [17]: -0.738 (inactive) | z-score [18]: -0.811 (inactive) | z-score [19]: -2.38 | composite z-score [20]: -0.0937

O=C/C=C/c1ccccc1Cl
z-score [1]: 1.23 | z-score [2]: 0.556 | z-score [3]: 1.03 | z-score [4]: -0.882 | z-score [5]: 0.895 | z-score [6]: 1.74 | z-score [7]: 0.603 (inactive) | z-score [8]: 0.562 | z-score [9]: 1.09 | z-score [10]: 0.807 (inactive) | z-score [11]: 0.965 | z-score [12]: -7.23 (inactive) | z-score [13]: 0.413 (inactive) | composite z-score [14]: -0.516 (inactive) | z-score [15]: -0.227 (inactive) | z-score [16]: -1.17 (inactive) | z-score [17]: 0.834 (inactive) | z-score [18]: 0.496 (inactive) | z-score [19]: 2.16 | composite z-score [20]: -0.0393

C=CCC(OC(C)=O)[C@@H]1[C@@H](N(Cc2cccc3ccccc23)C(=O)Cc2ccc(F)cc2)c2cc(OCCCO)ccc2N1C(=O)Cc1ccc2ccccc2c1 (stereo not given in full)
z-score [1]: 0.677 | z-score [2]: -0.399 | z-score [3]: 0.607 | z-score [4]: 0.853 | z-score [5]: -0.538 | z-score [6]: 1.72 | z-score [7]: 0.38 (inactive) | z-score [8]: -0.0877 | z-score [9]: -0.24 | z-score [10]: 0.775 (inactive) | z-score [11]: 0.549 | z-score [12]: 0.595 (inactive) | z-score [13]: 0.295 (inactive) | composite z-score [14]: -0.373 (inactive) | z-score [15]: 0.195 (inactive) | z-score [16]: 0.0764 (inactive) | z-score [17]: -0.283 (inactive) | z-score [18]: 0.4 (inactive) | z-score [19]: -1.29 | composite z-score [20]: -0.0332

COCCCNC(=O)[C@@H]1c2ccccc2C(=O)N(CC23CC4CC(CC(C4)C2)C3)[C@H]1c1ccc(CO)cc1
z-score [1]: 0.0071 | z-score [2]: 1.3 | z-score [3]: 0.0729 | z-score [4]: -0.193 | z-score [5]: -0.996 | z-score [6]: 1.12 | z-score [7]: -0.227 (inactive) | z-score [8]: 0.0172 | z-score [9]: 0.0814 | z-score [10]: 0.729 (inactive) | z-score [11]: 0.172 | z-score [12]: -0.323 (inactive) | z-score [13]: -0.104 (inactive) | composite z-score [14]: 0.297 (inactive) | z-score [15]: 0.87 (inactive) | z-score [16]: 0.208 (inactive) | z-score [17]: 0.0488 (inactive) | z-score [18]: -0.543 (inactive) | z-score [19]: 0.0917 | composite z-score [20]: 0.03

CCC1=C2CN(Cc3ccccc3Br)[C@@H]([C@@H](O)Cc3ccccc3)C2C=CCC1 (stereo not given in full)
z-score [1]: 0.596 | z-score [2]: 2.48 | z-score [3]: 0.155 | z-score [4]: -3.24 | z-score [5]: -3.99 | z-score [6]: 1.42 | z-score [7]: -0.473 (inactive) | z-score [8]: -0.981 | z-score [9]: -2.18 | z-score [10]: 1.07 (inactive) | z-score [11]: 0.596 | z-score [12]: -5.76 (inactive) | z-score [13]: -1.3 (inactive) | composite z-score [14]: -2.74 (inactive) | z-score [15]: -0.693 (inactive) | z-score [16]: -0.177 (inactive) | z-score [17]: 1 (inactive) | z-score [18]: 0.441 (inactive) | z-score [19]: -1.25 | composite z-score [20]: 0.0451

O=C(N1CCCCC1)[C@@]1(CCS(=O)(=O)c2ccccc2)N=C(c2ccc(OCCCO)cc2)O[C@H]1c1ccccc1
z-score [1]: -1.35 | z-score [2]: 1 | z-score [3]: -1.12 | z-score [4]: -2.25 | z-score [5]: -3.55 | z-score [6]: 2 | z-score [7]: -0.751 (inactive) | z-score [8]: -0.72 | z-score [9]: -2.09 | z-score [10]: -0.908 (inactive) | z-score [11]: 0.233 | z-score [12]: 0.0247 (inactive) | z-score [13]: -2.91 (inactive) | composite z-score [14]: 1.05 (inactive) | z-score [15]: -1.01 (inactive) | z-score [16]: 0.0929 (inactive) | z-score [17]: 1.33 (inactive) | z-score [18]: 0.561 (inactive) | z-score [19]: -2.78 | composite z-score [20]: 0.198
